The supplement of paper PMC5919970
Where a name gives a salt, the structure may show the parent alone. The full ranking holds about 2,000 compounds; the median of “fractional viability relative to vehicle” is about 0.92, and the lowest 2% start at about 0.11. Shown is part of a subset that was picked to be rich in the lowest values.

Tested on: TYKNU
Assay: fractional viability relative to vehicle; TYKNU is a high-grade serous ovarian cancer line; higher = less growth inhibition
Settings: 72 h, genotype: OPA1 knockout (sgOPA1 #2)
How it was run: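 TYKNU control cells or lentiCRISPRv2 knockout derivatives were seeded at 500 cells per well into drug-stamped 384-well plates holding a ~2100-compound library at 2 or 10 μM, in duplicate. Cells were grown at 37 °C in 5% CO2 in RPMI 1640 with 10% FBS, and drug treatment lasted 72 h. Viability was read by Cell Titer Glo luminescence. Duplicate treatment wells were averaged and normalised to duplicate control wells from the same plate position.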

| SMILES | fractional viability (2uM) | fractional viability (10uM) |
| --- | --- | --- |
| C[C@@H]1CC[C@@]2(OC1)O[C@H]1C[C@H]3[C@@H]4CC=C5C[C@@H](O[C@@H]6O[C@H](CO)[C@@H](O[C@@H]7O[C@@H](C)[C@H](O)[C@@H](O)[C@H]7O)[C@H](O)[C@H]6O[C@@H]6O[C@@H](C)[C@H](O)[C@@H](O)[C@H]6O)CC[C@]5(C)[C@H]4CC[C@]3(C)[C@H]1[C@@H]2C [Dioscin] | 0.289 | 0.0918 |
| CC(C)NCC(O)c1ccccc1Cl (stereo not given) [Clorprenaline HCl] | 0.911 | 0.968 |
| C[C@]12N[C@H](Cc3ccccc31)c1ccccc12 [MK-801 (Dizocilpine)] | 1.04 | 0.956 |
| C1=C2CCCN[C@H]2[C@@H]2C[C@H]1[C@H]1CCCCN1C2 [Aloperine] | 1.02 | 0.89 |
| COc1ccc(C(CN(C)C)C2(O)CCCCC2)cc1 (stereo not given) [Venlafaxine] | 1.21 | 1 |
| CN1[C@@H]2C[C@@H](OC(=O)[C@H](CO)c3ccccc3)C[C@H]1[C@@H]1O[C@@H]12 [Scopolamine HBr] | 1.29 | 0.892 |
| CCNC(=O)C[C@@H]1N=C(c2ccc(Cl)cc2)c2cc(OC)ccc2-n2c(C)nnc21 | 0.715 | 0.794 |
| COC[C@H]1OC(=O)c2coc3c2[C@@]1(C)C1=C(C3=O)[C@@H]2CCC(=O)[C@@]2(C)C[C@H]1OC(C)=O [Wortmannin] | 0.744 | 0.149 |
| Nc1nc(N)nc(NC2CC2)n1 [Cyromazine] | 1.01 | 0.994 |
| CCN1CCN(C(=O)Cc2ccc(Nc3ncc(F)c(Nc4ccc(C(=O)Nc5ccccc5Cl)cc4)n3)cc2)CC1 [Aurora A Inhibitor I] | 1.03 | 0.0801 |
| CC1(C)CC(O)CC(C)(C)N1[O] [Tempol] | 0.982 | 1.06 |
| Cn1c(CCCC(=O)O)nc2cc(N(CCCl)CCCl)ccc21 [Bendamustine HCl] | 1.1 | 1.11 |
| Cc1cc(SCc2sc(-c3ccc(C(F)(F)F)c(F)c3)nc2C)ccc1OCC(=O)O | 0.824 | 0.75 |
| C=CC[C@]1(O)CC[C@H]2[C@@H]3CCC4=CC(=O)CCC4=C3C=C[C@@]21C [Altrenogest] | 0.97 | 0.84 |
| [O-][n+]1ccccc1[S-].[O-][n+]1ccccc1[S-].[Zn+2] [Zinc Pyrithione] | 0.0671 | 0.0336 |
| C[C@H]1CNCCc2ccc(Cl)cc21 [Lorcaserin HCl] | 1.04 | 1.02 |
| O=C(Oc1ccc([N+](=O)[O-])cc1)N1CCC(C(O)(c2ccc3c(c2)OCO3)c2ccc3c(c2)OCO3)CC1 | 0.994 | 0.739 |
| CC[C@@H]1/C=C/C=C/C[C@H](C)[C@H](O)[C@](C)(O)C(=O)[C@H](C)[C@@H](O)[C@H](C)C(=O)[C@H](C)[C@@H](O)[C@H](C)/C=C/C(=O)O[C@H]2[C@@H](C)[C@@H](CC1)O[C@@]1(CC[C@@H](C)[C@@H](C[C@H](C)O)O1)[C@@H]2C [Oligomycin A] | 1.01 | 0.871 |
| CCCN1C[C@H](CSC)C[C@@H]2c3cccc4[nH]cc(c34)C[C@H]21 [Pergolide mesylate] | 0.978 | 0.96 |
| CN[C@@H]1C[C@H]2O[C@@](C)([C@@H]1OC)n1c3ccccc3c3c4c(c5c6ccccc6n2c5c31)C(=O)NC4 [Staurosporine] | 0.264 | 0.0922 |

| SMILES | fractional viability (2uM) | fractional viability (10uM) |
| --- | --- | --- |
| Cc1sc2c(c1C)C(c1ccc(Cl)cc1)=N[C@@H](CC(=O)Nc1ccc(O)cc1)c1nnc(C)n1-2 | 0.634 | 0.619 |
| CN1CCC(c2c[nH]c3ccc(O)cc23)CC1 | 0.838 | 0.922 |
| CC(C)=CCC[C@]1(C)C=Cc2c(O)c3c(c(CC=C(C)C)c2O1)O[C@]12C(=C[C@@H]4C[C@H]1C(C)(C)O[C@@]2(C/C=C(/C)C(=O)O)C4=O)C3=O [Gambogic Acid] | 0.0971 | 0.0282 |
| CC(=O)Nc1ccc(OC[C@](C)(O)C(=O)Nc2ccc([N+](=O)[O-])c(C(F)(F)F)c2)cc1 [Andarine] | 1.18 | 1.18 |
| Cc1cccc(C)c1NC1=NCCCS1 [Xylazine HCl] | 0.823 | 0.79 |
| C[C@H]1CCC/C=C/[C@@H]2C[C@H](O)C[C@H]2[C@H](O)/C=C/C(=O)O1 [Brefeldin A] | 0.269 | 0.277 |
| CN1c2ccccc2C(NCCCCCCC(=O)O)c2ccc(Cl)cc2S1(=O)=O (stereo not given) [Tianeptine sodium] | 1.15 | 1.02 |
| COc1cc(OC)c(OC)cc1C=O [Asaraldehyde] | 1.16 | 1.15 |
| CCCN1CCO[C@@H]2c3cc(O)ccc3OC[C@H]21 | 0.95 | 1.01 |
| C[N+]1(C)[C@@H]2C[C@@H](OC(=O)[C@H](CO)c3ccccc3)C[C@H]1[C@@H]1O[C@@H]12 [Methscopolamine] | 0.982 | 0.966 |
| c1cc2c(cc1[C@H]1OC[C@H]3[C@@H]1CO[C@@H]3c1ccc3c(c1)OCO3)OCO2 [Sesamin] | 1.06 | 0.894 |
| O=[N+]([O-])/C=C/c1ccc2c(c1)OCO2 | 0.477 | 0.113 |
| CN1[C@@H]2CC(O)C[C@H]1[C@@H]1O[C@@H]12 (stereo not given in full) [Scopine] | 0.96 | 0.768 |
| O=C(O[C@H]1C[N+]2(CCCOc3ccccc3)CCC1CC2)C(O)(c1cccs1)c1cccs1 [Aclidinium Bromide] | 0.952 | 0.927 |
| CC1=C(O)C(=O)C=C2C1=CC=C1[C@@]2(C)CC[C@@]2(C)[C@@H]3C[C@](C)(C(=O)O)CC[C@]3(C)CC[C@]12C [Celastrol] | 0.123 | 0.0841 |
| C=CCN1CC[C@]23c4c5ccc(O)c4O[C@H]2C(=O)CC[C@@]3(O)[C@H]1C5 [Naloxone HCl] | 0.816 | 0.957 |
| CN1CCN(c2nc3ccccc3nc2Cl)CC1 | 1.15 | 0.988 |
| O=C1CC[C@@]2(O)[C@H]3Cc4ccc(O)c5c4[C@@]2(CCN3CC2CC2)[C@H]1O5 [Naltrexone HCl] | 1.07 | 1.12 |
| CCOc1ccccc1-n1c(C(C)N2CCN(C(=O)COc3ccc(Cl)cc3)CC2)nc2ccccc2c1=O (stereo not given) [Erastin] | 0.45 | 0.0976 |
| CC(=O)O[C@H]1C[C@@H]2CC[C@@H]3[C@H](CC[C@@]4(C)[C@H]3C[C@H]([N+]3(C)CCCCC3)[C@@H]4OC(C)=O)[C@@]2(C)C[C@@H]1[N+]1(C)CCCCC1 [Pancuronium dibromide] | 1 | 0.976 |
